Assay outcomes from PubChem.
HT1080-NT tox: kills 2HG-producing HT-1080-NT fibrosarcoma cells; hit rate 1.6% among 360,000; Potency, µM (top dose mostly 46.1 µM), for inactives: top-dose activity, negative = less viability, actives largely listed as cytotoxic; HT-1080-NT fibrosarcoma viability, CellTiter-Glo ATP luminescence, 48 h;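 also: NT is the 2HG producing partner of a matched IDH1 knockdown line; potency is read from the fitted curve at half-maximal effect; 0% = DMSO-treated cells and -100% = media-only wells without cells; nearly all actives have a fitted effect of over 55% in size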
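750 cells/well, RPMI + 5% FBS; 2 h settle, compound pin-transfer, 48 h at 37 degrees C. CellTiter-Glo 10 min RT, luminescence. Normalized to DMSO and media-only wells.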
ELG1 repair inh: ELG1-dependent DNA repair inhibition; HEK293T ELG1-luciferase reporter, luminescence, 16 h; DNA damage induced by 5-fluorouridine; AID 504467; hit rate 2.3% among 330,000; Potency, µM (top dose mostly 46.1 µM), for inactives: top-dose activity change, negative = inhibition, actives largely listed as inhibitors; also: potency is read from the fitted curve at half-maximal effect; nearly all actives have a fitted effect of over 55% in size
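Luminescence from the luciferase reporter, measured 30 min after ONE-Glo reagent at room temperature, was the read-out. Beforehand, 2,000 cells per well were exposed for 16 hr at 37 °C to 5-fluorouridine together with compound or vehicle.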
IL1B secr inh: blocks inflammasome-driven IL-1 beta release; THP-1 LPS/ATP IL-1B secretion, AlphaLISA, 16 h; stronger effect = lower value; activity change, % at 57.5 µM; hit rate 4.7% among 360,000; AID 743279; in the data active = activity change below about -50%; inconclusive = mostly about -30% to -49%
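Secreted IL-1B measured by AlphaLISA bead assay after 16 h compound exposure of THP-1 cells; compounds (final up to 57.5 uM) added 1 h before LPS (250 ng/mL) and ATP (1.25 mM) stimulation; lower signal means less secretion.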
DT40 TDP1 CPT: growth inhibition of DT40 Tdp1-/-;hTDP1 cells with camptothecin (screen for TDP1 inhibitors). Potency, µM (titrated, usually from 46.2 µM), for inactives: top-dose activity change, negative = growth inhibition, hits mostly inhibitors. chicken DT40 Tdp1-/-;hTDP1 cells + 20 nM CPT, ATP luminescence, 48 h. hit rate 12% among 420,000; also: potency is read from the fitted curve at half-maximal effect; nearly all actives have a fitted effect of over 55% in size
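Cell growth measured by CellTiter-Glo luminescence after a minimum 48 h, 37 C compound exposure with 20 nM CPT in Tdp1-knockout DT40 cells stably expressing hTDP1, seeded 400/well; qHTS titration format.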
HT1080 IDH1KD tx: toxicity to HT-1080 IDH1 knockdown cells (counter line); HT-1080 IDH1 knockdown viability, ATP luminescence, 48 h; Potency, µM (series often up to 46.1 µM), for inactives: at the top dose activity, negative = toxicity, hits mostly cytotoxic; hit rate 2% among 360,000;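 also: potency is read from the fitted curve at half-maximal effect; 0% = DMSO wells and -100% = cell-free medium wells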
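Using the IDH1-knockdown HT-1080 line run in the same batch and compound series as the NT line, viability after 48 h at 37 °C was determined by CellTiter-Glo luminescence and expressed as % activity.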
TDP1 cell noCPT: qHTS for Inhibitors of human tyrosyl-DNA phosphodiesterase 1 (TDP1): qHTS in cells in absence of CPT | DT40 Tdp1-/- hTDP1 cells, no CPT, ATP luminescence, 48 h | Potency, µM (series often up to 46.2 µM), for the others: at the highest dose activity change, negative = growth inhibition, actives largely listed as inhibitors | hit rate 15% among 420,000; also: potency is read from the fitted curve at half-maximal effect; nearly all actives have a fitted effect of over 55% in size
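Seeded 400 DT40-hTDP1 cells/well (vehicle DMSO, no 20 nM CPT); pinned compounds; ≥48 hr at 37 °C; CellTiter-Glo luminescence as viability measure.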
Starred values were filed as active, the others as inactive; i = inactive; u = inconclusive; x = no result shown. This is a sample that favours compounds with a hit; in the whole collection about 19% have one here. Unless noted, calls follow the shape of the dose curve; as a rule, active = well fitted curve in the direction sought with a large enough effect; inconclusive = small, poorly fitted or top-dose-only effect, or another doubt; inactive = no such curve, though single readings can be large; an effect the other way counts as inactive or inconclusive. Unless noted, % is scaled to controls: 0 for no effect and ±100 for the full control effect.

SMILES	HT1080-NT tox	ELG1 repair inh	IL1B secr inh	DT40 TDP1 CPT	HT1080 IDH1KD tx	TDP1 cell noCPT
Cc1cc(C)c2c(N)c(S(=O)c3ccc(C(C)(C)C)cc3)sc2n1 (centres undefined)	-28%	-20%	-67*	u	-13%	u
CCSc1nnc(NC(=O)c2csc3c2CCCC3)s1	1%	-4%	6	u	-2%	u
Oc1cccc(C=NNc2ccccn2)c1	14%	x	-87*	-24%	13%	-19%
COc1ccc(CC(=O)NCCC2=CCCCC2)cc1	4%	u	-24	-17%	-5%	2%
COc1ccc(C(C)(O)c2nc(-c3cccc(C(C)C)c3)cs2)cc1 (centres undefined)	u	x	11	u	u	u
COC(=O)c1c(-c2ccc(Cl)cc2)noc1N1CCN(c2cccc(C)c2C)CC1	x	x	x	16µM*	x	u
CCCCCn1c(-c2ccc(OC)c(OC)c2)nc2ccccc21	x	x	x	u	x	7.3µM*
CCNc1ccc(C(=O)OCC(=O)N(Cc2ccccc2)C(C)(C)C)cc1[N+](=O)[O-]	14%	13%	10	15µM*	14%	u
Cc1cc(NS(=O)(=O)c2ccc(NC(=O)COc3cc(C)c(Cl)c(C)c3)cc2)no1	-4%	3%	15	-16%	-6%	u
C=CCn1c(=O)[nH]c2cc(C(=O)N3CC=C(c4ccccc4)CC3)ccc2c1=O	-2%	-7%	-13	u	-10%	26µM*
Cc1ccc(OCC(=O)N2CC3(C)CC2CC(C)(C)C3)cc1 (centres undefined)	0%	16%	-7	u	-1%	u
CCOC(=O)[C@]12CCC=C1N(Cc1ccc3c(c1)OCO3)C(=O)[C@H](CC(=O)NCc1cccs1)C2	6%	x	-8	u	-11%	u
CCN(CC)c1ccc2c(c1)OC(N)=C(C#N)C2c1cccnc1 (centres undefined)	u	-16%	-101*	0.021µM*	0.23µM*	0.037µM*
CCOC(=O)c1c(NC(=O)COc2ccccc2)sc2c1CC(C)(C)NC2(C)C	0%	0%	-4	u	9%	16µM*
COc1ccc(NC(=O)Nc2nnc(-c3cccs3)s2)cc1	15%	u	28	u	7%	-11%
CC(C)=C[C@H]1C[C@H](C)[C@H]2CC[C@H](C)c3c(O[C@@H]4OC[C@@H](O)[C@H](O)C4O)c(O)c(C)c1c32 (some centres undefined)	u	17%	-74*	-29%	u	u
COc1cc(OC)cc(-n2c(=O)c3sccc3n(Cc3ccc(F)cc3)c2=O)c1	x	x	x	-19%	x	u
COc1cccc(/C=N/NC(=O)CSCC(=O)Nc2ccccc2)c1O	4µM*	0%	152	4.5µM*	2µM*	3.2µM*
Cn1nc(CC(=O)NC2CCCCCC2)c2ccccc2c1=O	-3%	u	58	18µM*	-6%	18µM*
CC(C)(C)[C@@H]1CCC(=O)N(CC[C@H](Sc2ccccc2)c2ccccc2)CC1	-18%	-11%	u	16µM*	-27%	21µM*
COc1ccc(CNC(=O)c2ccc3nc(-c4ccc(F)cc4)c(-c4ccc(F)cc4)nc3c2)cc1	x	x	x	-20%	x	-27%
CCC1(C2CCN(Cc3ccoc3)CC2)NC(=O)N(CC2COc3ccccc3O2)C1=O (centres undefined)	x	x	x	-12%	x	-24%
COc1cccc(CN2CCN(C(=O)c3ccc(-c4ccccc4)cc3)CC2)c1OC	0%	18µM*	-17	u	-11%	-3%
COc1ccc(NC(=O)CSc2nccn2Cc2ccco2)cc1OC	18%	28%	35	-28%	16%	-15%
O=C(NC(=S)Nc1ccc(N2CCCCC2)c(Cl)c1)c1cccs1	5%	x	7	7.3µM*	4%	5.8µM*
SMILES	HT1080-NT tox	ELG1 repair inh	IL1B secr inh	DT40 TDP1 CPT	HT1080 IDH1KD tx	TDP1 cell noCPT
O=C(Nc1ccc(F)cc1)N1CCN(c2ccc3nnc(-c4ccc(F)cc4)n3n2)CC1	u	7.3µM*	-21	u	u	u
C[C@H](O)[C@@H]1C(=O)N2CCc3c([nH]c4ccccc34)[C@@H]2C[C@@H]1N(C)S(=O)(=O)c1ccccc1	-3%	x	-15	u	-6%	23µM*
C=CCn1c(C)cc(-c2csc(NCC)n2)c1C	u	u	-55*	u	u	u
Cc1cc(C(=O)Nc2ccc(Br)cc2F)n(-c2ccccc2)n1	2%	7%	u	u	1%	-12%
CC(c1ccccn1)N(C)C(=O)c1ccc2nc(Cc3ccccc3F)oc2c1 (centres undefined)	5%	u	i	-12%	1%	u
C=CCn1c(-c2ccccc2)nc(=S)c2c1CCCC2	15%	9%	-15	u	12%	23µM*
O=C(COC(=O)c1n[nH]c(=O)c2ccccc12)Nc1ccccc1F	-1%	22%	-6	2%	1%	-18%
COC(=O)[C@@]12CCCCN1[C@H](c1ccc(-c3cccc(Cl)c3)c(OC)c1)[C@H]1C(=O)N(C)C(=O)[C@H]12	3%	u	-4	18µM*	5%	u
CC(C)(C)OC(=O)N1CCN(C(=O)c2nc[nH]c2C(=O)N2CCN(c3ccccc3)CC2)CC1	3%	9%	5	-4%	13%	6%
CCn1c(=N)c(C(=O)NCc2ccccc2)cc2c(=O)n3cc(C)ccc3nc21	x	x	x	-3%	x	2%
COc1ccccc1/C=C/C(=O)OCC(=O)NNC(=O)c1ccccc1	7%	1%	24	-25%	26%	18µM*
CC1(C)C(=O)C=C[C@@]2(C)C1C=C[C@@]1(C)C2CC[C@@]2(C)C(c3ccoc3)OC(=O)C3OC312 (some centres undefined)	x	x	x	16µM*	x	12µM*
COc1ccc(S(=O)(=O)N2CCOCC2)cc1NC(=O)COC(=O)c1ccc([N+](=O)[O-])s1	0%	23µM*	8	-20%	-1%	-1%
CCOC(=O)c1c(COc2ccccc2)oc2ccc(O)cc12	-21%	-2%	18	0%	-24%	-15%
COc1cc(OC)c2c(C)cc(=O)oc2c1C(CCN1CCOCC1)c1ccc2c(c1)OCO2 (centres undefined)	-6%	u	-25	18µM*	-12%	21µM*
COc1ccc(CCNC(=O)CCc2c(C)nc3nc(C)nn3c2C)cc1OC	x	x	x	7%	x	17%
C#CCOCCOCCOCCNc1nc(N2CCOCC2)nc(N2CCN(C(=O)CCCCCCCCCCNC(=O)[C@@H](CCSC)n3cc(CCO)nn3)CC2)n1	0%	u	u	u	1%	u
O=C(NN=Cc1ccccc1Cl)c1ccc([N+](=O)[O-])cc1	u	x	-7	6%	17%	2%
CSc1cccc(NC(=O)CCCn2c(=O)c3cccn3c3cccnc32)c1	-3%	4%	-23	u	16%	21µM*
CC(C)c1ccc(NC(=O)C2CCCN(S(=O)(=O)c3ccc4[nH]c(=O)oc4c3)C2)cc1 (centres undefined)	x	x	x	-26%	x	u
